# According to PubChem BioAssay AID1498 (National Center for Advancing Translational Sciences (NCATS), 2009):
# Results filed as inconclusive are left out. Calls of active or inactive are those of the source. The call rests on the fitted dose curve.
# Test: Confirmation Concentration-Response Assay for Modulators of Lamin A Splicing
# Conditions: RFP activity: RFP channel at top concentration, at 46.1 µM; ratio activity: GFP/RFP ratio at top concentration, at 46.1 µM
# How it was run: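 S3 HeLa cells stably expressing lamin A-EGFP splicing minigene and DsRed2, 600 cells/well in Opti-MEM with 2% FBS, compounds 48 h at 37C; laser-scanning cytometry (488 nm), GFP/RFP total intensity ratio analysed; 0.5% DMSO.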
Structure (SMILES),RFP activity,outcome,ratio activity
O=C(COc1ccc(Br)cc1)NNC(=S)NC(=O)c1ccccc1[N+](=O)[O-],11.7%,inactive,-24.6%
CC(=O)c1c(C)[nH]c(C(=O)Nc2c(C)n(C)n(-c3ccccc3)c2=O)c1C,1.7%,inactive,-9.7%
CC1=NS(=O)(=O)c2cc(Cl)ccc2N1,-10.7%,inactive,-9.16%
Cn1c(Sc2ccccc2Cl)c(C=O)c2ccccc21,-2.07%,inactive,0.328%
CC(=O)Nc1ccc(-c2csc(NC(=O)C3CCN(S(=O)(=O)c4cccs4)CC3)n2)cc1,16.5%,inactive,-13.5%
